Compounds with a hit are over-represented: about 9.3% of the library has one in this group of screens.
FLuc modulator = firefly luciferase modulation, counter-screen for miR-21 project. P08659. purified FLuc, Km substrates, luminescence inhibition. Potency, µM (titrated, usually from 57.5 µM), actives largely listed as inhibitors. 6.9% of 360,000 active; note: nearly all actives have a fitted effect of over 55% in size
Target sequence (P08659 whole entry, looked up): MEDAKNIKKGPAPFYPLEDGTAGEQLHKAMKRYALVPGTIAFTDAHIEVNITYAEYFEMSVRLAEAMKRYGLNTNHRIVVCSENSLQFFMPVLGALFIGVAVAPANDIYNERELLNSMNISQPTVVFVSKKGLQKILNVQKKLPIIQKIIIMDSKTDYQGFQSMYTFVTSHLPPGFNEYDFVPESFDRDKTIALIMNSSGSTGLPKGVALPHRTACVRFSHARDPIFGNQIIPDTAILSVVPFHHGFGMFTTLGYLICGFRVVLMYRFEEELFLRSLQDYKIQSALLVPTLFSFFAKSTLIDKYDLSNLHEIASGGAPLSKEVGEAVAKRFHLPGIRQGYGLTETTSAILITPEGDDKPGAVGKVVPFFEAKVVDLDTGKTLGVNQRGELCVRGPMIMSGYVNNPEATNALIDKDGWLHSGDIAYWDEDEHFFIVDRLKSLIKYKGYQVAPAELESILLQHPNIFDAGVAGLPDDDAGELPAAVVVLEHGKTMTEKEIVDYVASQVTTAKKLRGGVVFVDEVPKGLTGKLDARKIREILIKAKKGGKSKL
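Biochemical qHTS of compounds, final roughly 60 µM downward over six points, against 10 nM purified firefly luciferase using Km concentrations of substrates (10 uM D-luciferin, 10 uM ATP) in Tris acetate pH 7.5 buffer; luminescence output.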
ELG1 repair inh = blocks ELG1-dependent DNA repair in HEK293T cells; 2.3% of 330,000 active; Potency, µM (titrated, usually from 46.1 µM), usual class: inhibitors; HEK293T ELG1-luciferase reporter, luminescence, 16 h; DNA damage induced by 5-fluorouridine; note: nearly all actives have a fitted effect of over 55% in size
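Cells (2,000 per well) received 5-fluorouridine plus test compound or DMSO and were incubated 16 hr at 37 °C, 5% CO2. Luciferase activity was read by luminescence 30 min after ONE-Glo addition; signal suppression marked inhibition of damage-induced ELG1 function.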
ELG1 genotox = induces genotoxicity in HEK293T cells with luciferase-tagged ELG1; Potency, µM (doses to about 46 µM), most hits filed as activators; 1.3% of 330,000 active; AID 504466; HEK293T ELG1-luciferase reporter, luminescence, 16 h; note: nearly all actives have a fitted effect of over 60% in size
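HEK293T cells expressing luciferase-tagged ELG1 were exposed to compound or DMSO vehicle for 16 hr at 37 °C and 5% CO2. Luciferase activity was then measured with ONE-Glo after 30 min at room temperature.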
NPC1 prom act = activators of NPC1 promoter | 2.4% of 320,000 active | Huh7 NPC1 promoter luciferase reporter, 24 h | AID 485313 | Potency, µM (doses to about 9.22 µM), usual class: activators; note: nearly all actives have a fitted effect of over 60% in size
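In 1536-well qHTS, Huh7 cells harboring an NPC1 promoter–luciferase construct received compound for 24 h; activation was quantified by luminescence following luciferase reagent addition.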
SMN2 splice up = SMN2 splice variant enhancement | HEK293 SMN2-luciferase splicing reporter, luminescence, 30-36 h | Potency, µM (titrated, usually from 46.1 µM), most hits filed as activators | 2.8% of 210,000 active | AID 1458; note: nearly all actives have a fitted effect of over 55% in size
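HEK293 cells carry an SMN2 minigene-luciferase reporter in which exon 7 inclusion puts luciferase in frame. Cells were seeded at 2000 cells/well, attached for 10-12 hours, then exposed to compounds for 30-36 hours at 37C before ONE-Glo luminescence.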
Rab9 promoter act = Rab9 promoter activation; 2.8% of 320,000 active; Potency, µM (highest dose often 9.22 µM), hits mostly activators; AID 485297; Huh7 Rab9 promoter-luciferase reporter, luminescence, 24 h; note: nearly all actives have a fitted effect of over 60% in size
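Steps: seed 1500 Huh7 Rab9-luc cells per well, rest 2 h at 37 °C; add compound in DMSO; incubate 24 h; add luciferase reagent, 10 min ambient; read luminescence.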
Numbers stand for hits. Calls come from the whole dose curve; as a rule, active = well fitted curve in the direction sought with a large enough effect; inconclusive = small, poorly fitted or top-dose-only effect, or another doubt; inactive = no such curve, though single readings can be large; an effect the other way counts as inactive or inconclusive.

Screening Cc1ccc(NC(=O)c2ccc(NCCCN3CCOCC3)c([N+](=O)[O-])c2)cc1Cl returned FLuc modulator inconclusive, ELG1 repair inh 18µM, ELG1 genotox inactive, NPC1 prom act inactive, SMN2 splice up inactive and Rab9 promoter act inactive.
For CC1CCN(CC(=O)Nc2ccc3c(c2)OCO3)CC1 the results were FLuc modulator inactive, ELG1 repair inh inconclusive, ELG1 genotox inactive, NPC1 prom act inactive and Rab9 promoter act inactive.
`CCN1CCN(C(=O)/C=C/c2ccc(OC)cc2)CC1` gave FLuc modulator inactive, ELG1 repair inh inactive, ELG1 genotox inactive, NPC1 prom act inactive and Rab9 promoter act inactive.
For COCCCn1c(SCC(=O)N2CC(=O)Nc3ccccc32)nnc1-c1ccoc1C the results were FLuc modulator inactive, ELG1 repair inh inactive, ELG1 genotox inactive, NPC1 prom act inactive, SMN2 splice up inactive and Rab9 promoter act inactive.
Screening O=C1N=C(N2CCCC2)S/C1=C\c1ccccc1 returned FLuc modulator inactive, ELG1 repair inh inactive, ELG1 genotox inactive, NPC1 prom act inactive, SMN2 splice up inactive and Rab9 promoter act inactive.
CCOC(=O)c1c(NC(=O)/C=C/c2ccc(Cl)cc2)sc2c1CCC(C)C2 (configuration not stated) was read as FLuc modulator inactive and SMN2 splice up inactive.
CCOc1ccc(-c2nc(C#N)c(NCc3ccc4c(c3)OCO4)o2)cc1 was read as FLuc modulator inactive, ELG1 repair inh inconclusive, ELG1 genotox inactive, NPC1 prom act inactive, SMN2 splice up inconclusive and Rab9 promoter act inactive.
`COc1cccc(/C=N/N2C(=O)CSC2=S)c1O` gave FLuc modulator 27µM, ELG1 repair inh inconclusive, ELG1 genotox inactive, NPC1 prom act inactive, SMN2 splice up inactive and Rab9 promoter act inactive.
`Cc1ccc(C(=O)Nc2ccccc2[N+](=O)[O-])cc1S(=O)(=O)N1CCOCC1` gave FLuc modulator inactive, ELG1 repair inh inactive, ELG1 genotox inactive, NPC1 prom act inactive and Rab9 promoter act inactive.
For COc1cc(/C=N/Nc2ncnc3sc4c(c23)CCC4)ccc1O the results were FLuc modulator 2.4µM, ELG1 repair inh inconclusive, ELG1 genotox inconclusive, NPC1 prom act inactive, SMN2 splice up inactive and Rab9 promoter act inactive.
`CCn1c(=O)c(C(=O)CC#N)c(N)n(Cc2ccccc2)c1=O` gave FLuc modulator inactive, ELG1 repair inh inactive, ELG1 genotox inactive, NPC1 prom act inactive and Rab9 promoter act inactive.
Screening Cc1ccc(/C=N/NC(=O)c2cccs2)s1 returned FLuc modulator 11µM, ELG1 repair inh inconclusive, ELG1 genotox inconclusive, NPC1 prom act inconclusive, SMN2 splice up 16µM and Rab9 promoter act inconclusive.
`CCCC(=O)NNC(=O)CC(=O)Nc1ccccc1C(=O)O` gave FLuc modulator inactive, ELG1 repair inh inactive, ELG1 genotox inactive, NPC1 prom act inactive and Rab9 promoter act inactive.
For Cn1c(CNC(=O)c2ccccc2F)nnc1SCc1nc2ccccc2c(=O)[nH]1 the results were FLuc modulator inactive, ELG1 repair inh inactive, ELG1 genotox inactive, NPC1 prom act inactive, SMN2 splice up inactive and Rab9 promoter act inactive.
`CCCCCC1(C)NC(=S)N(c2ccccc2)N1` (configuration not stated) gave FLuc modulator inactive, ELG1 repair inh 7.3µM, ELG1 genotox inactive, NPC1 prom act inactive, SMN2 splice up inactive and Rab9 promoter act inactive.
For COc1ccc(C(=O)Nc2nc(-c3cccs3)cs2)cc1 the results were FLuc modulator 6.7µM and SMN2 splice up inactive.
`Cc1cc(NC(=O)CCCn2nc(C)c([N+](=O)[O-])c2C)no1` gave FLuc modulator inactive, ELG1 repair inh inactive, ELG1 genotox inactive, NPC1 prom act inactive, SMN2 splice up inactive and Rab9 promoter act inactive.
`COc1ccc(C(=O)/C=C(\N)C(F)(F)F)c(O)c1` gave FLuc modulator 11µM, ELG1 repair inh inactive, ELG1 genotox inactive, NPC1 prom act inactive, SMN2 splice up inactive and Rab9 promoter act inactive.
`COc1ccc(-c2noc(Cc3cccs3)n2)cc1` gave FLuc modulator 5.4µM, ELG1 repair inh inconclusive, ELG1 genotox inconclusive, NPC1 prom act inconclusive, SMN2 splice up inactive and Rab9 promoter act 2.8µM.
Screening CCCCN(C)C(=O)C1CCN(Cc2cccnc2)CC1 returned FLuc modulator inactive, ELG1 repair inh inactive, ELG1 genotox inactive, NPC1 prom act inactive and Rab9 promoter act inactive.
`COc1ccc(Nc2nc(N)nc(CSc3nc4cc(OC)ccc4s3)n2)cc1` gave FLuc modulator inconclusive and SMN2 splice up inactive.
For Cc1cc(/C=N/NC(=O)c2ccsc2)c(C)n1-c1cnccn1 the results were FLuc modulator 19µM, ELG1 repair inh inconclusive, ELG1 genotox inconclusive, NPC1 prom act inactive, SMN2 splice up inactive and Rab9 promoter act inconclusive.
`CCC(=O)c1ccc(OCC(=O)Nc2cccc(S(=O)(=O)N(C)c3ccccc3)c2)cc1` gave FLuc modulator 15µM, ELG1 repair inh inconclusive, ELG1 genotox inactive, NPC1 prom act inactive and Rab9 promoter act inactive.
O=C(OCC(=O)N1CCCc2ccccc21)c1cccnc1Cl was read as FLuc modulator inactive, ELG1 repair inh inactive, ELG1 genotox inactive, NPC1 prom act inactive and Rab9 promoter act inactive.
Screening COc1ccc(C(=O)NC(=S)Nc2ccc3oc(=O)ccc3c2)cc1 returned FLuc modulator inactive, ELG1 repair inh inactive, ELG1 genotox inactive, NPC1 prom act inactive, SMN2 splice up inactive and Rab9 promoter act inactive.
O=C(c1cn(Cc2ccccc2)nc1-c1cccnc1)N1CCN(Cc2c(F)cccc2Cl)CC1 was read as FLuc modulator inactive, ELG1 repair inh 9.2µM, ELG1 genotox inactive, NPC1 prom act inactive and Rab9 promoter act inactive.
`O=C(Nc1ccc(-c2nc3cccnc3s2)cc1)c1ccco1` gave FLuc modulator 1.1µM, ELG1 repair inh inconclusive, ELG1 genotox 0.92µM, NPC1 prom act 0.5µM, SMN2 splice up 1.4µM and Rab9 promoter act 0.45µM.
For CCN(c1ccc(C)cc1)S(=O)(=O)c1nnc(NC(=O)C2CCCCC2)s1 the results were FLuc modulator 11µM.
`COc1ccccc1N1CCN(CCCCCCOc2ccc(F)cc2)CC1` gave FLuc modulator inactive, ELG1 repair inh inactive, ELG1 genotox inactive, NPC1 prom act inactive, SMN2 splice up inactive and Rab9 promoter act inactive.
For O=C(COc1ccccc1[N+](=O)[O-])Nc1cc(-c2nc3cc(Cl)ccc3o2)ccc1Cl the results were FLuc modulator inactive and SMN2 splice up inactive.
For CCOc1ccc(/C=N/Nc2nc(C)cs2)c(O)c1 the results were FLuc modulator 3.79µM, ELG1 repair inh inconclusive, ELG1 genotox inactive, NPC1 prom act 1.58µM and Rab9 promoter act 1.78µM.
Screening O=C(Nc1ccc(NC(=O)c2cccs2)cc1)c1ccccc1 returned FLuc modulator inactive, ELG1 repair inh inconclusive, ELG1 genotox inconclusive, NPC1 prom act inconclusive and Rab9 promoter act 3.98µM.

From PubChem
